Each compound was assayed on Madurella mycetomatis MM55 (assay: percent growth relative to solvent control; higher = less inhibition, active = 20 or less). Conditions: 100 µM; 7 days.

SMILES | percent growth
CC(C)(C)n1nc(Cc2cccc3ccccc23)c2c(N)ncnc21 | 69.6% (inactive)
O=C(Nc1nnc(S)s1)c1cc(Br)ccc1Cl | 97% (inactive)
Nc1ncnc2c1c(-c1cnc3ccccc3c1)nn2CC1CCNCC1 | 93.3% (inactive)
O=C(NCc1ccco1)N1CCN(Cc2ccc(Cl)s2)CC1 | 90.6% (inactive)
O=C(Nc1ccnc(-c2cccnc2)n1)c1cc(C(F)(F)F)cc(C(F)(F)F)c1 | 169% (inactive)
CC(C)(C)c1cc(C(=O)N2CCN(c3nccnc3C#N)CC2)n(Cc2ccccc2)n1 | 56.8% (inactive)
CC[C@H](CO)NCCN[C@H](CC)CO | 139% (inactive)
CC(Oc1cccc(Cl)c1)C(=O)Nc1ccc2oc(-c3ccncc3)nc2c1 (stereo not drawn) | 51.2% (inactive)
COc1cccc2c(C)nc(N=C(N)N)nc12 | 96.9% (inactive)
Cc1cc(C(=O)Nc2cnn(Cc3ccc(Cl)cc3Cl)c2)no1 | 121% (inactive)
Cc1nn2c(=O)c3c([nH]c2c1-c1ccc(Cl)cc1)CCCC3 | 89.2% (inactive)
O=C(C1CCN(c2nnc(-n3cccc3)s2)CC1)N1CCC(Cc2ccccc2)CC1 | 108% (inactive)
Cc1cccnc1NC(=O)c1cccc(OCc2c(C)noc2C)c1 | 85.1% (inactive)
CN1CCN(S(=O)(=O)c2ccc(-c3ccc4c(Nc5ncc(Cl)cn5)ccnc4c3)cc2)CC1 | 98.9% (inactive)
O=C(CN1CCOCC1)Nc1ccc2ncnc(Nc3ccc(OCc4cccc(F)c4)c(Cl)c3)c2c1 | 79.4% (inactive)
CS(=O)(=O)N1CCC(Cn2nc(Cc3cccc4ccccc34)c3c(N)ncnc32)CC1 | 92.8% (inactive)
OCCc1ccc(Nc2nccc(-c3nnc4ccccn34)n2)cc1 | 88.7% (inactive)
CCS(=O)(=O)N(Cc1ccco1)Cc1cc2ccc(C)cc2nc1O | 85% (inactive)
CC(=O)Nc1ccc(NC(=O)c2cc(-c3cc(Cl)ccc3O)[nH]n2)cc1 | 155% (inactive)

SMILES | percent growth
CCc1nc2ccccc2n1CC(O)COc1cc(C)ccc1Cl (stereo not drawn) | 93.7% (inactive)
COCC(C)NC(=O)CSc1ncnc2sc(-c3ccccc3)cc12 (stereo not drawn) | 64.9% (inactive)
FC(F)(F)c1ccc(N(c2cccnc2)C2CCN(c3ccc(C(F)(F)F)cn3)CC2)cc1 | 59.5% (inactive)
O=C(Nc1ccc(F)c(-c2nc3cc(-c4ccccc4)cnc3[nH]2)c1)N1CCCC1 | 95.8% (inactive)
Cc1cccc(NC(=O)c2cc(S(=O)(=O)N(C)c3ccc(F)cc3)ccc2Cl)n1 | 70% (inactive)
Clc1cccc(CO[C@H]2CCc3ccccc3[C@@H]2n2ccnn2)c1 | 64.8% (inactive)
Nc1ncnc2c1ncn2C[C@@H](O)[C@@H](O)C(=O)O | 134% (inactive)
CC1(COc2ccc(N3CCC(Oc4ccc(OC(F)(F)F)cc4)CC3)cc2)Cn2cc([N+](=O)[O-])nc2O1 (stereo not drawn) | 111% (inactive)
COc1ccc(-c2nc(-c3cccc(NC(=O)Cc4ccc(F)cc4)c3)no2)cc1OC | 95% (inactive)
Cn1ncc2c(N3CCOCC3)nc(NCCc3c[nH]c4ccccc34)nc21 | 37.3% (inactive)
Nc1ncc(-c2ccc(C(F)(F)F)nc2)cc1-c1ccc(C(F)(F)F)nc1 | 94.5% (inactive)
CC(=O)NCC1CN(c2ccc(-c3ccc(CNCc4cn[nH]n4)cc3)c(F)c2)C(=O)O1 (stereo not drawn) | 125% (inactive)
Nc1ccc(C(=O)Nc2ccc(-c3nc4ccccc4o3)cc2)cc1 | 100% (inactive)
CC(=O)Oc1ccccc1C(=O)Nc1ncc([N+](=O)[O-])s1 | 104% (inactive)
Cc1ccc(S(=O)(=O)n2cc(-c3ccnc(N)c3)c3cc(Br)cnc32)cc1 | 25.4% (inactive)
COc1cccc(OC)c1C(=O)Nc1ccc(Cl)c(-c2nc3ccccc3s2)c1 | 78.4% (inactive)
Cc1ccc2[nH]c3c(NCCN(C)C)ncnc3c2c1 | 94.1% (inactive)
COC(=O)Nc1nc2cc(C(=O)c3ccccc3)ccc2[nH]1 | 111% (inactive)
O=C(NCCc1ccn(-c2ccccc2)n1)C1CCCCC1 | 49.1% (inactive)
